Reference: PubChem BioAssay (NCATS)
Inconclusive results are not listed. The source made the active and inactive calls. Unless noted, the call rests on the fitted dose curve; in most records, active means well fitted curve in the direction sought with a large enough effect; inconclusive means small, poorly fitted or top-dose-only effect, or another doubt; inactive means no such curve, though single readings can be large; an effect the other way counts as inactive or inconclusive.

system: not listed separately; experiment: qHTS Assay for Lipid Storage Modulators (AID 1519); conditions: Drosophila S3 cells, BODIPY lipid droplet/cell ratio, laser cytometry; measured here: cell count channel max response; cells loaded with oleic acid
Outline: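 Cells seeded at 5,000 per well were treated with compounds over a concentration series and loaded with oleic acid (400 uM, as added). Lipid droplet fluorescence (488 nm excitation, 500-530 nm channel) was read by laser-scanning cytometry and normalized to 20 uM Triacsin C.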

SMILES	max response
Clc1ccc(COC(Cn2ccnc2)c2ccc(Cl)cc2Cl)c(Cl)c1 (centres undefined)	-9.24%
C[C@@]12CCC(OS(=O)(=O)O)C[C@@H]1CCC1C2CC[C@]2(C)C(=O)CCC12 (some centres undefined)	17.5%
CCC1CN2CCC1CC2C(O)c1ccnc2ccccc12 (centres undefined)	-1.23%
C/C=C1/CN2CC[C@]34C(=C(C=O)[C@H]1C[C@@H]23)Nc1ccccc14	7.61%
O=C1C[C@@H](c2ccc(O)cc2)Oc2cc(O)cc(O)c21	-18.3%
O=C(O)CF	8.93%
OC1(c2ccc(Cl)cc2)CCN(Cc2c[nH]c3ccccc23)CC1	-29.2%
CNCC[C@H](Oc1ccc(C(F)(F)F)cc1)c1ccccc1	11.3%
O=c1ccc2c(O)c3ccoc3cc2o1	7.8%

same assay, conditions: Drosophila S3 cells, BODIPY lipid droplet/cell ratio, laser cytometry; measured here: lipid channel max response; cells loaded with oleic acid

SMILES	max response
Clc1ccc(COC(Cn2ccnc2)c2ccc(Cl)cc2Cl)c(Cl)c1 (centres undefined)	-3.69%
C[C@@]12CCC(OS(=O)(=O)O)C[C@@H]1CCC1C2CC[C@]2(C)C(=O)CCC12 (some centres undefined)	28%
CCC1CN2CCC1CC2C(O)c1ccnc2ccccc12 (centres undefined)	-3.67%
C/C=C1/CN2CC[C@]34C(=C(C=O)[C@H]1C[C@@H]23)Nc1ccccc14	5.28%
O=C1C[C@@H](c2ccc(O)cc2)Oc2cc(O)cc(O)c21	-14.1%
O=C(O)CF	13%
OC1(c2ccc(Cl)cc2)CCN(Cc2c[nH]c3ccccc23)CC1	-25.1%
CNCC[C@H](Oc1ccc(C(F)(F)F)cc1)c1ccccc1	10.4%
O=c1ccc2c(O)c3ccoc3cc2o1	27.4%

system: not listed separately; experiment: Validation screen for inhibitors of Lassa infection (AID 463096; calls by dose curve; on activity change, negative = inhibition: on the % scale 0 is the no-effect control and ±100 the full control effect); conditions: Lassa virus infection, cell-based; series mostly up to 46.1 µM; activity change, negative = inhibition: at the top concentration

SMILES	outcome	activity change, negative = inhibition
COc1ccc(CCN(C)CCCC(C#N)(c2ccc(OC)c(OC)c2)C(C)C)cc1OC (centres undefined)	inactive	
O=S(=O)(c1cccc2c(Cl)cccc12)N1CCCNCC1		-32.7% (inactive)
O=S(=O)(c1cccc2c(I)cccc12)N1CCCNCC1		-6.49% (inactive)

system: not listed separately; experiment: Inducers of the Endoplasmic Reticulum Stress Response (ERSR) in human glioma: Validation (AID 504836); conditions: human glioma cells, ER stress response reporter; series mostly up to 38.3 µM; activation: at the top concentration; further: 0% is about no effect
Outline: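 Stably transfected U87-MG glioma cells carrying a GRP78-based luciferase sensor; 16 h compound incubation. Luminescence end-point read 10 min after Bright-Glo addition at room temperature.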

SMILES	activation
Clc1ccc2c(c1)N=C(N1CCNCC1)c1ccccc1N2	-0.443% (inactive)
OC1(c2ccc(Cl)cc2)CCN(Cc2c[nH]c3ccccc23)CC1	-1.41% (inactive)
O=S(=O)(c1cccc2c(Cl)cccc12)N1CCCNCC1	-1.84% (inactive)
O=S(=O)(c1cccc2c(I)cccc12)N1CCCNCC1	4.06% (inactive)
CNCC[C@H](Oc1ccc(C(F)(F)F)cc1)c1ccccc1	-2.95% (inactive)

target: Ubiquitin carboxyl-terminal hydrolase 1 (Homo sapiens) (UniProt O94782); experiment: Inhibitors of USP1/UAF1: Pilot qHTS (AID 504865); conditions: purified USP1/UAF1, Ub-rhodamine cleavage fluorescence; series mostly up to 114 µM; activity change, negative = inhibition: at the top concentration;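 further: rhodamine fluorescence freed from ubiquitin-rhodamine substrate followed over time; top concentration of the series differs between compounds; on the % scale 0 is the no-effect control and ±100 the full control effect; nearly all actives have a fitted effect of over 35% in size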
Outline: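 Deubiquitinase activity followed as kinetic rhodamine fluorescence release from 150 nM Ub-Rho. 1 nM USP1/UAF1 with compound, after 15 min room-temperature preincubation, in HEPES pH 7.8 buffer containing TCEP, EDTA, BSA and Tween-20.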

Chain of Ubiquitin carboxyl-terminal hydrolase 1 (Homo sapiens) (O94782 whole entry, looked up): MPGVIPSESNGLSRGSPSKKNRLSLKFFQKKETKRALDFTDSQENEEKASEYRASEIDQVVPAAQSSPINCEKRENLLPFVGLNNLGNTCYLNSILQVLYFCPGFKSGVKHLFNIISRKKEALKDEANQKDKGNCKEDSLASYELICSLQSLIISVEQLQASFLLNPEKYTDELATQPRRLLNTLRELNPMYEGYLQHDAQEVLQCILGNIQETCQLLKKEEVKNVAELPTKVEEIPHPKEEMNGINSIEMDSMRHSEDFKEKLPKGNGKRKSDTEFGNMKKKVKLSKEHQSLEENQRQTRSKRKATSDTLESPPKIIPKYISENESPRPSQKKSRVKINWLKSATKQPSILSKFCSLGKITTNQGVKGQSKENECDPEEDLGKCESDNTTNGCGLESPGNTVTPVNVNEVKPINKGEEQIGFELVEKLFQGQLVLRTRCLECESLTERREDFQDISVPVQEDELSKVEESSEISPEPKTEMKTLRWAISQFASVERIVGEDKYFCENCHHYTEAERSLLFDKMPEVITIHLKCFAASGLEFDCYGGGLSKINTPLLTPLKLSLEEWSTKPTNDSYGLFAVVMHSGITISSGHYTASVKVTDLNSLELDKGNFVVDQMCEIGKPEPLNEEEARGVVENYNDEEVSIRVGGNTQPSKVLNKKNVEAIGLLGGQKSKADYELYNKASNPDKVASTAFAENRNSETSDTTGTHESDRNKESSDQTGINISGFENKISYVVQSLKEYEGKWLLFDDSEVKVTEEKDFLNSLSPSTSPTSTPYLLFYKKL

SMILES	activity change, negative = inhibition
C[C@@]12CCC(OS(=O)(=O)O)C[C@@H]1CCC1C2CC[C@]2(C)C(=O)CCC12 (some centres undefined)	-10.1% (inactive)
CCCOc1ccc2[nH]cc(C3=CCNCC3)c2n1	-10.3% (inactive)
CCC1CN2CCC1CC2C(O)c1ccnc2ccccc12 (centres undefined)	-10.1% (inactive)
C/C=C1/CN2CC[C@]34C(=C(C=O)[C@H]1C[C@@H]23)Nc1ccccc14	-9.24% (inactive)
O=c1ccc2c(O)c3ccoc3cc2o1	-14.7% (inactive)

target: DNA dC->dU-editing enzyme APOBEC-3G (Homo sapiens) (UniProt Q9HC16); experiment: qHTS for inhibitors of Vif-A3G interactions: Validation (AID 588379); conditions: Vif-A3G protein interaction assay; series mostly up to 46.1 µM; activity change, negative = inhibition: at the top concentration; further: 0% is about no effect
Outline: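 HeLa cells stably expressing Vif and A3G-eYFP, 700 cells/well, incubated overnight at 37 deg C, then exposed to compound overnight at 37 deg C. Inhibition of Vif-mediated degradation read as increased yellow fluorescence (Ex 488/Em 500-530) by laser-scanning cytometry.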

Chain of DNA dC->dU-editing enzyme APOBEC-3G (Homo sapiens) (Q9HC16 whole entry, looked up): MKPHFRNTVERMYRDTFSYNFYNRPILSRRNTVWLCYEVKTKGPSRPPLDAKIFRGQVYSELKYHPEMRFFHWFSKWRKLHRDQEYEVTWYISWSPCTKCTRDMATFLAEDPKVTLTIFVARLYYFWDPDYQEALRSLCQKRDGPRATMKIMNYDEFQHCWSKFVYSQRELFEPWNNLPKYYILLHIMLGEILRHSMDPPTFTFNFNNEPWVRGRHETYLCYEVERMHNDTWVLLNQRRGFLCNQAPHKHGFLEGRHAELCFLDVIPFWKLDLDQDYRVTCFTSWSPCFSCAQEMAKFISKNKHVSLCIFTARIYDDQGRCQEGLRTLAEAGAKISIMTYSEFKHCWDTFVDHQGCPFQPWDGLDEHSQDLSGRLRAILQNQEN

SMILES	activity change, negative = inhibition
CCCOc1ccc2[nH]cc(C3=CCNCC3)c2n1	-2.57% (inactive)
CCC1CN2CCC1CC2C(O)c1ccnc2ccccc12 (centres undefined)	-3.87% (inactive)
C/C=C1/CN2CC[C@]34C(=C(C=O)[C@H]1C[C@@H]23)Nc1ccccc14	-2.65% (inactive)

system: not listed separately; experiment: qHTS for Inhibitors of the Functional Ribonucleoprotein Complex (vRNP) of Lassa (LASV) Arenavirus: LASV Primary Screen - GLuc reporter signal (AID 1347082; calls by dose curve; tested in HEK293 reporter line; further: nearly all actives have a fitted effect of over 60% in size; further: potency means the concentration at half of the fitted maximal effect; on activity change, negative = inhibition: on the % scale 0 is the no-effect control and ±100 the full control effect); conditions: LASV minigenome vRNP, Gaussia luciferase reporter; series mostly up to 57.5 µM; activity change, negative = inhibition: at the top concentration

SMILES	activity change, negative = inhibition	Potency
CC1=C[C@@H]2c3cccc4[nH]cc(c34)C[C@H]2N(C)C1	-14.9% (inactive)	
C=C1C(=O)[C@@]23C(CC[C@@H]1[C@H]2O)[C@@]12CO[C@]3(O)[C@@H](O)[C@@H]1C(C)(C)CC[C@@H]2O (some centres undefined)		9680 nM (active)
CCN1C[C@]2(C)CC[C@H](OC)[C@]34C5C[C@@H]6CC[C@@](O)(C5C(=O)O6)C(C13)[C@@H](OC(=O)c1ccccc1)C24	15.8% (inactive)	
Clc1ccc(COC(Cn2ccnc2)c2ccc(Cl)cc2Cl)c(Cl)c1 (centres undefined)	-2.28% (inactive)	
C[C@@]12CCC(OS(=O)(=O)O)C[C@@H]1CCC1C2CC[C@]2(C)C(=O)CCC12 (some centres undefined)	-12% (inactive)	
C=C1C2C[C@]3(C4CC5[C@@]6(C)CC[C@H](O)[C@@]5(C3CC2=O)C4[N+]([O-])(CC)C6)[C@@H]1O (some centres undefined)	0.593% (inactive)	
C1CC[C@H]([C@@]23C[C@H](C[C@H]4CCCN[C@H]42)[C@@H]2CCCCN2C3)NC1	-10.8% (inactive)	
COC1=C[C@]23CCCN2CCc2cc4c(cc2[C@@H]3[C@@H]1O)OCO4	-2.28% (inactive)	
CN(C/C=C/c1ccccc1)Cc1cccc2ccccc12	-18% (inactive)	
CC(C)c1cnn2c(NCc3ccccc3)cc(N[C@@H](CO)[C@H](O)CO)nc12		2430 nM (active)
CO[C@@H]1C(N(C)C(=O)c2ccccc2)C[C@H]2O[C@]1(C)n1c3ccccc3c3c4c(c5c6ccccc6n2c5c31)C(=O)NC4=O (some centres undefined)	-24.2% (inactive)	
CCCOc1ccc2[nH]cc(C3=CCNCC3)c2n1	3.38% (inactive)	
O=C1NCCc2[nH]c(-c3ccncc3)cc21		21700 nM (active)
CCC1CN2CCC1CC2C(O)c1ccnc2ccccc12 (centres undefined)	-1.85% (inactive)	
Cc1c(-c2ccc(O)cc2)n(Cc2ccc(OCCN3CCCCCC3)cc2)c2ccc(O)cc12		inactive
COC(=O)C1=CO[C@@H](C)[C@@H]2CN3CC[C@]4(C(=O)Nc5c4ccc(OC)c5OC)[C@H]3C[C@H]12	-0.197% (inactive)	
CCCCC(C)(C)[C@H](O)C=C[C@H]1[C@H](O)CC(=O)[C@H]1CC=CCCCC(=O)O	4.11% (inactive)	
O=C1CCC[C@H]2[C@H]3CCCN4CCCC(=CN12)[C@@H]34	0.324% (inactive)	
O=C(NCCCCN1CCOCC1)c1cc2ccccc2o1	-14.5% (inactive)	
Cc1ccc(C(=O)Nc2cccc(C(F)(F)F)c2)cc1Nc1nc(-c2cccnc2)nc2c1cnn2C	13.2% (inactive)	

SMILES	activity change, negative = inhibition	Potency
N#CC1(c2cccc(C(=O)Nc3cc(Oc4ccc5nc(NC(=O)C6CC6)sc5n4)ccc3F)c2Cl)CC1	-8.26% (inactive)	
C/C=C1/CN2CC[C@]34C(=C(C=O)[C@H]1C[C@@H]23)Nc1ccccc14	11.3% (inactive)	
O=C1C[C@@H](c2ccc(O)cc2)Oc2cc(O)cc(O)c21	3.16% (inactive)	
OC[C@@H]1[C@@H](O)[C@H](O)[C@H]2[C@@H](O)CCN21	4.23% (inactive)	
C[N+](C)([O-])CCNc1ccc(NCC[N+](C)(C)[O-])c2c1C(=O)c1c(O)ccc(O)c1C2=O	9.79% (inactive)	
Clc1ccc2c(c1)N=C(N1CCNCC1)c1ccccc1N2	2.28% (inactive)	
O=C(O)CF	-15.8% (inactive)	
CC(C)c1nn(-c2c(Cl)cccc2Cl)c2nc(Cc3ccc(OCCO)cc3)[nH]c(=O)c12		172 nM (active)
CC1(C)OC1COc1c2occc2cc2ccc(=O)oc12 (centres undefined)	0.778% (inactive)	
CC(C)(O)C1OC2CCC3(C)C(O)(CCC4Cc5c([nH]c6ccccc56)C43C)C2=CC1=O (centres undefined)	-20.4% (inactive)	
OCCCNc1cc(-c2ccnc(Nc3cccc(Cl)c3)n2)ccn1		306 nM (active)
COc1ccc(CCN(C)CCCC(C#N)(c2ccc(OC)c(OC)c2)C(C)C)cc1OC (centres undefined)		inactive
CCN1C[C@]2(C)CC[C@H](OC)[C@@]34[C@H]1C1(OCO[C@@]15C[C@H](OC)C1C[C@]3(O)C5[C@H]1OC)[C@@H](O)[C@H]24	7.62% (inactive)	
OC1(c2ccc(Cl)cc2)CCN(Cc2c[nH]c3ccccc23)CC1	-8.26% (inactive)	
O=S(=O)(c1cccc2c(Cl)cccc12)N1CCCNCC1	-12% (inactive)	
CS(=O)(=O)N(Cc1ccco1)CC(O)Cn1c2ccccc2c2ccccc21 (centres undefined)	-16.6% (inactive)	
CN1C2CCC1CC(OC(=O)C1CCC(C(=O)OC3CC4CCC(C3)N4C)(c3ccccc3)c3ccccc31)C2 (centres undefined)	11.6% (inactive)	
O=S(=O)(c1cccc2c(I)cccc12)N1CCCNCC1	2.85% (inactive)	
CNCC[C@H](Oc1ccc(C(F)(F)F)cc1)c1ccccc1	-21.5% (inactive)	
O=c1ccc2c(O)c3ccoc3cc2o1	5.54% (inactive)	
